Compound activity: PubChem, National Center for Advancing Translational Sciences (NCATS)
HT1080 IDH1KD tx – kills HT-1080 cells with IDH1 knockdown; HT-1080 IDH1 knockdown viability, ATP luminescence, 48 h; Potency, µM (highest dose often 46.1 µM), for the others: at the top dose activity, negative = toxicity, most hits filed as cytotoxic; actives 2% (n = 360,000);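 further: potency means the concentration at half of the fitted maximal effect; 0% = DMSO wells and -100% = cell-free medium wells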
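CellTiter-Glo luminescence after 48 h compound exposure at 37 degrees C of IDH1-knockdown HT-1080 cells in 5% FBS RPMI. %Activity scaled between DMSO wells and cell-free media wells, with curves fitted and assigned curve classes.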
DT40 TDP1 CPT – DT40-hTDP1 cell growth loss with CPT | chicken DT40 Tdp1-/-;hTDP1 cells + 20 nM CPT, ATP luminescence, 48 h | Potency, µM (top dose mostly 46.2 µM), for the others: at the highest dose activity change, negative = growth inhibition, actives largely listed as inhibitors | actives 12% (n = 420,000) | AID 686979; further: potency means the concentration at half of the fitted maximal effect; nearly all actives have a fitted effect of over 55% in size
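Chicken DT40 Tdp1-/- cells complemented with human TDP1, 400 cells/well, exposed to compounds plus 20 nM camptothecin for at least 48 h at 37 C; viability read as ATP content by CellTiter-Glo luminescence.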
HT1080NT lethal – kills 2HG-producing HT-1080-NT fibrosarcoma cells. HT-1080-NT fibrosarcoma viability, CellTiter-Glo ATP luminescence, 48 h. Potency, µM (top dose mostly 46.1 µM), for the others: at the highest dose activity, negative = less viability, usual class: cytotoxic. actives 1.6% (n = 360,000). AID 686970;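 further: NT is the 2HG producing partner of a matched IDH1 knockdown line; potency means the concentration at half of the fitted maximal effect; 0% = DMSO-treated cells and -100% = media-only wells without cells; nearly all actives have a fitted effect of over 55% in size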
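Luminescent CellTiter-Glo readout after 48 hours of compound exposure at 37 degrees C defined viability of HT-1080-NT cells. Activity was normalized to DMSO wells and cell-free media wells; concentration-response curves were fitted and assigned curve classes.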
ALOX12 inh – inhibitors of human 12S-lipoxygenase ALOX12 | P18054 | purified 12hLO, xylenol orange hydroperoxide absorbance | Potency, µM (top dose mostly 108 µM), for inactives: top-dose activity change, negative = inhibition, actives largely listed as inhibitors | actives 1.1% (n = 580,000); further: potency means the concentration at half of the fitted maximal effect
Target sequence (P18054 whole entry, looked up): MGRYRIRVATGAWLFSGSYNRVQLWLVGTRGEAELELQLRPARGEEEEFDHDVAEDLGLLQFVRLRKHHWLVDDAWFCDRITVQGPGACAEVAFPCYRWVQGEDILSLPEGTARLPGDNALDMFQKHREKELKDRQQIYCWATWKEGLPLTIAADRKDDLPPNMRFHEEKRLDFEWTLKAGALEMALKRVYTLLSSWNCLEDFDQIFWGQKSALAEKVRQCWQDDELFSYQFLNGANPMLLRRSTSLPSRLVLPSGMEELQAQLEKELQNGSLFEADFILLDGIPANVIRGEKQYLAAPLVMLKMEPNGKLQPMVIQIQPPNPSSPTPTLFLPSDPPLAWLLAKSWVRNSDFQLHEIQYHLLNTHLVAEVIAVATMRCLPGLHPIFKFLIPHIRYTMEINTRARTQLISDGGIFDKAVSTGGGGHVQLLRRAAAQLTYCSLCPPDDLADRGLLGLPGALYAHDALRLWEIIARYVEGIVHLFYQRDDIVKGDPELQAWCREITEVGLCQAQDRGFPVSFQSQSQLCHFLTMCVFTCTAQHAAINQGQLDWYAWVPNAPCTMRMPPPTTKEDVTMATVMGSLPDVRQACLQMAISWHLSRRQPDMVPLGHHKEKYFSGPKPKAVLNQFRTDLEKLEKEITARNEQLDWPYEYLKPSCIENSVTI
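Hydroperoxide product was detected by ferrous iron/xylenol orange as the 573 to 405 nm absorbance ratio. Arachidonic acid at 40 uM (final) was turned over for 30 min at room temperature by 150 nM human 12hLO, pH 7.0 Hepes buffer, after 15 min compound preincubation.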
DT40 TDP1 no CPT – qHTS for Inhibitors of human tyrosyl-DNA phosphodiesterase 1 (TDP1): qHTS in cells in absence of CPT | DT40 Tdp1-/- hTDP1 cells, no CPT, ATP luminescence, 48 h | Potency, µM (top dose mostly 46.2 µM), without a hit: at the top dose activity change, negative = growth inhibition, hits mostly inhibitors | actives 15% (n = 420,000) | AID 686978, 2013; further: potency means the concentration at half of the fitted maximal effect; nearly all actives have a fitted effect of over 55% in size
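Stably hTDP1-transfected Tdp1-null chicken DT40 cells were treated with library compounds minus camptothecin and grown for at least 48 hr at 37 °C, after which cellular ATP was quantified by luminescence.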
IL-1B inflam inh – inhibitors of inflammasome signaling (IL-1 beta secretion); activity change, % at 57.5 µM; actives 4.7% (n = 360,000); THP-1 LPS/ATP IL-1B secretion, AlphaLISA, 16 h; active compounds read low; in the data active means activity change below about -50%; inconclusive means mostly about -30% to -49%
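THP-1 cells pretreated 1 hr with compounds (up to 57.5 uM final), then stimulated with LPS (250 ng/mL final) plus ATP (1.25 mM final); secreted IL-1B measured by AlphaLISA after 16 hr, decreased signal indicating inhibition.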
* = called active by the depositor; ? = inconclusive; . = no result given; [ ] = dose if it differs, or a comment. Many of the other results were omitted from the sample, so hits are more common in it than they were. Unless noted, the call rests on the fitted dose curve; in most records, active means well fitted curve in the direction sought with a large enough effect; inconclusive means small, poorly fitted or top-dose-only effect, or another doubt; inactive means no such curve, though single readings can be large; an effect the other way counts as inactive or inconclusive. Unless noted, on the % scale 0 is the no-effect control and ±100 the full control effect.

SMILES	HT1080 IDH1KD tx	DT40 TDP1 CPT	HT1080NT lethal	ALOX12 inh	DT40 TDP1 no CPT	IL-1B inflam inh
Nc1ncnc(Nc2cc(Cl)ccc2Cl)c1[N+](=O)[O-]	.	.	.	33%	.	.
Nc1ccc(-c2cn[nH]c2)cc1	.	.	.	-5%	.	.
CCC(CC)C(CNC(=O)c1cccc(Cl)c1Cl)N1CCOCC1 (stereo not drawn)	.	.	.	-3%	.	.
COc1ccc(NC(=O)C2(C)CCN2C(=O)Cc2ccc(Cl)cc2Cl)cc1OC (stereo not drawn)	1%	18µM*	4%	?	21µM*	-19
Cc1ccc(CNC(=O)Cn2cc(C(=O)c3ccc(Cl)cc3)c(=O)c3ccc(C)nc32)cc1	.	16µM*	.	-10%	16µM*	.
Cc1c(C(=O)OC2CCCCCC2)[nH]c2c1C(=O)CC(c1ccccc1)C2 (stereo not drawn)	.	3.3µM*	.	-17%	3.7µM*	.
Cc1cccc(CCNC(=O)CCc2c(C)nc3c4c(C)cc(C)nc4nn3c2C)c1	.	?	.	-3%	-17%	.
NC(=O)Cc1c[nH]c2ncc(-c3ccc4c(c3)OCO4)cc12	.	.	.	-1%[176 µM]	.	.
COc1ccccc1C(=O)N1CCC(Cc2n[nH]c(C)n2)CC1	.	.	.	34%	.	.
CCn1c(SCc2cccnc2)nc2c1c(=O)n(C)c(=O)n2C	2%	-21%	13%	9%	-7%	27
Nc1[nH]c(C(=O)c2ccccc2)c(-c2ccc([N+](=O)[O-])cc2)c1C(=O)NCCc1c[nH]c2ccccc12	?	23µM*	?	-4%	15µM*	-23
Fc1cccc(Nc2nc(-c3ccccc3)no2)c1	.	.	.	35µM*	.	.
Cc1ccccc1-c1nc(CS(=O)(=O)CC(=O)NCCN2CCCC2)c(C)o1	-1%	-3%	-6%	-13%	-8%	-27
COc1ccc(C(=O)Cc2ccccc2OC(=O)c2ccccc2)cc1	.	.	.	13%	.	.
CC1(C)Oc2ccc3ccc(=O)oc3c2/C(=C/Nc2ccccn2)C1=O	14%	?	15%	?	?	-15
COc1cccc(CNC(=O)CCCn2c(=O)c3cccn3c3ccc(F)cc32)c1OC	.	12µM*	.	0%	8.2µM*	.
CC(C)C(=O)N1CCC2(CC1)OCC(C(=O)NCc1ccc3c(c1)OCO3)N2C(=O)c1ccccc1 (stereo not drawn)	.	.	.	22%	.	.
CC(=O)c1ccc(S(=O)(=O)N2CCN(C(=O)c3cc(C)no3)CC2)cc1	.	.	.	-3%	.	.
COc1ccc(S(=O)(=O)Nc2ccc(C)cc2)cc1OC	0%	-7%	6%	-12%	-13%	18
Cc1cc(C)cc(C(=O)NCC(=O)N(C)Cc2c(C)nn(-c3ccccc3)c2C)c1	.	.	.	-14%	.	.
CCCc1ccc(-c2cc(C(=O)NCCCn3ccnc3)c3ccccc3n2)cc1	.	.	.	-8%	.	.
Cc1ccc(-n2c(C3CCN(C(=O)c4ccc(F)cc4)CC3)n[nH]c2=O)cc1	.	.	.	56%	.	.
CC[C@H](C)[C@@H](C(=O)NCCCCCCCCCCC(=O)N1CCN(C(=O)OC(C)(C)C)CC1)n1cc(CCCCCNC(=O)OC(C)(C)C)nn1	-8%	4.6µM*	-11%	-22%	5.8µM*	35
O=Cc1cccc(N2CCN(C(=O)Nc3ccccc3)CC2=O)c1	.	.	.	9%[6.33 µM]	.	.
CCOc1ccccc1C(=O)N1CCN(c2cc(-c3ccc(Cl)cc3)[nH]n2)CC1	.	.	.	30%	.	.
SMILES	HT1080 IDH1KD tx	DT40 TDP1 CPT	HT1080NT lethal	ALOX12 inh	DT40 TDP1 no CPT	IL-1B inflam inh
COc1cc(C2c3c(-c4cc(C)ccc4O)n[nH]c3C(=O)N2CCCO)ccc1OCCC(C)C (stereo not drawn)	.	?	.	?	29µM*	.
CCOc1ccccc1NC(=O)N1CCC(Cc2nc(-c3ccccc3)n[nH]2)C1 (stereo not drawn)	.	.	.	40%	.	.
Cc1ccc(S(=O)(=O)N2CCC(c3nnc(-c4cccc(C)c4)o3)CC2)cc1	.	3.7µM*	.	?	3.7µM*	.
Cc1ccc(NC(=O)CSc2nc3c(cnn3-c3ccc(C)cc3)c(=O)[nH]2)cc1	.	.	.	-1%	.	.
COc1ccc(-c2cc(C(F)(F)F)nc(N3CCCCCC3)n2)cc1	10%	-10%	8%	0%	-20%	24
CCO[C@H]1OC(C(=O)NCc2nc3ccccc3[nH]2)=C[C@@H](C)[C@@H]1CCCO	-3%	?	10%	8%	?	0
CCOC(=O)C1CCCCN1C(=O)CCc1c(C)nc2cc(-c3ccccc3)nn2c1C (stereo not drawn)	11%	3.7µM*	13%	-3%	4.1µM*	38
O=C1CCN(S(=O)(=O)c2ccccc2)CCCC(C(=O)NCCN2CCCC2)CCN1 (stereo not drawn)	.	.	.	102%	.	.
COC(=O)c1ccc2nc(-c3cccc(Br)c3)c(Cc3ccccc3)n2c1	1%	?	11%	38%	23µM*	30
N#Cc1nc(COc2ccc(-c3ccccc3)cc2)oc1NCCCN1CCOCC1	?	23µM*	?	0%	23µM*	?
O=C(Nc1ccccc1)c1ccc(Br)c(S(=O)(=O)N2CCCCC2)c1	.	18µM*	.	-13%	21µM*	.
CCOC(=O)c1sc(NC(=O)C2c3ccccc3Oc3ccccc32)c(C#N)c1C	.	12µM*	.	?	16µM*	.
COC(=O)c1ccc2nc(C3CCCCC3)c(Cc3ccccc3)n2c1	?	16µM*	?	?	9.2µM*	20
CC(=O)c1cccc(OCc2cc(C(=O)N(C)CCc3ccccn3)no2)c1	0%	?	-4%	?	?	16
